# The list is not random: actives were taken first. Their share in the collection is about 4.7%.
# D1 antagonist = antagonists of human D1 dopamine receptor | P21728 | HEK293 TREx D1 cells, calcium flux, dopamine EC80; active compounds read low | activity change, negative = inhibition, % at 10 µM | actives 3.2% (n = 360,000); in the data active = activity change below about -30%; note: % is set by controls: 0 for no effect and ±100 for the full control effect
#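 Compound effects on dopamine-evoked calcium signalling were measured in tetracycline-induced HEK293 Trex D1 cells. Dopamine at EC80 followed a 180 s compound pre-read, and fluorescence was tracked kinetically for 180 s more.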
# D1 PAM = human D1 dopamine receptor positive modulation; HEK293 TREx D1 cells, calcium flux, dopamine EC20 potentiation; potentiation, % at 10 µM; actives 0.036% (n = 360,000); AID 504651; in the data active = potentiation above about 30%; note: 0% is about no effect
# TRHR enhancer = allosteric enhancers of human TRH receptor; TRHR cells, fluo-8 calcium fluorescence, EC20 TRH enhancement; AID 493056; enhancement, % at 2 µM; P34981; actives 0.66% (n = 360,000); in the data active = enhancement above about 30%; note: 0% is about no effect
# Target sequence (P34981 whole entry, looked up): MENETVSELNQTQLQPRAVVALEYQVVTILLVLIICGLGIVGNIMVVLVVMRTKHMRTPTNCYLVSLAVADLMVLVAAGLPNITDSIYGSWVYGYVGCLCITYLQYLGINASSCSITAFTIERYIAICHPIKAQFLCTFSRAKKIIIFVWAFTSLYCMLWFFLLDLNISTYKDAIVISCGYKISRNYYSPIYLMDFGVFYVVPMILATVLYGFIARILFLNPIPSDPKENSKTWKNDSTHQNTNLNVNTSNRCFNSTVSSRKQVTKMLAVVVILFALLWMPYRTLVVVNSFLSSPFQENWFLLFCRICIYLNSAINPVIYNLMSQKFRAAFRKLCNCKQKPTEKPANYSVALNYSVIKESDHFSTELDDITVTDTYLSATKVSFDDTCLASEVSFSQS
#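 Enhancer read-out: after compound pinning and an initial kinetic agonist-mode read, an EC20 of TRH (10 nM final) was injected and fluo-8 calcium signal (Ex 480/Em 530) followed at 1 s/cycle for 100 cycles in TRHR-expressing cells.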
# D1 agonist = agonists of human D1 dopamine receptor. P21728. HEK293 T-REx D1 cells, calcium flux, agonist mode. activation, % at 2 µM. actives 1% (n = 360,000). AID 504660; note: 0% is about no effect
#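 Agonism was scored from calcium flux recorded over 180 s (1 read/s) after pintool compound addition, following a 10-cycle baseline. Cells were inducible force-coupled HEK293 TREx D1, plated overnight at 30 C and loaded with no-wash calcium dye.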
# TRHR agonist = activates the human TRH receptor; P34981; TRHR cells, calcium flux fluo-8, FDSS agonist mode; activation, % at 2 µM; actives 0.18% (n = 360,000); AID 493084; note: 0% is about no effect
#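 In this calcium-flux screen, cells bearing human TRHR are dye-loaded with fluo-8, baselined for 10 cycles, then exposed to library compounds; positive kinetic calcium responses during the agonist phase mark hits, with TRH as control.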
# * marks the source's active call; other numbers are inactive results; . = no result shown; ! = not active in a repeat. Cut-off read from the data, not from the text of the source, unless noted: active = activation above about 30%; inactive = the rest.
SMILES,D1 antagonist,D1 PAM,TRHR enhancer,D1 agonist,TRHR agonist
O=C(O)C1CCN(C(=O)c2csc(-c3ccc4c(c3)CCO4)n2)CC1,-33.7*,0.8,-1.7,2.9,-0.5
COc1cccc(Cn2c(CNC(=O)C(C)C)nc3cccnc32)c1,17.5,-3.0,20.7,0.5,0.5
O=C(CN1C(=O)C2C3CCC(C3)C2C1=O)OCC(=O)c1ccc(Br)cc1 (stereo not given),-19.5,-4.7,12.0,7.1,0.6
Cc1nn(C)cc1/C=N/NC(=O)C1(O)c2ccccc2-c2ccccc21,-34.4*,-6.1,-2.3,1.4,0.9
COc1ccc(NC(=O)COC(=O)CNS(=O)(=O)/C=C/c2ccccc2)cc1OC,-2.6,-4.5,-11.5,1.3,0.0
C=CCN(CC(=O)NCc1ccc(F)cc1)C(=O)c1csnn1,-35.3*,8.6,-0.1,3.8,0.3
CCn1cc(/C=C/C(=O)Nc2c(C)nn(Cc3ccccc3)c2C)cn1,1.0,-1.8,34.6*,9.3,-2.2
CC(Nc1cc(N2CCNCC2)ccc1[N+](=O)[O-])c1ccccc1 (stereo not given),3.1,-1.8,1.9,41.6*,-0.7
CC(=O)Nc1ccc(NC(=O)c2ccccc2CCc2ccccc2)cc1,-30.9*,-11.8,0.5,3.8,-0.9
CC(=O)c1ccc(C(=O)Nc2ccc3c(c2)C(=O)NC3=O)cc1,-35.2*,-8.3,-0.6,-0.3,0.5
COc1ccc(/C=C/c2nc(C#N)c(NCc3ccc(C)cc3)o2)cc1OC,-17.0,-0.7,-5.1,-2.1,-2.1
CCCCN(C)CC(O)Cn1cc(/C=C/C(=O)c2ccc(OCC)cc2)c2ccccc21 (stereo not given),-56.3*!,-3.4,-2.3,41.2*,1.4
CC1CCN(c2ccc(-c3cccc(NC(=O)C(F)(F)F)c3)nn2)CC1,-54.6*,-9.5,6.1,11.7,-0.8
CC(C)Cn1cnc2sc3c(c2c1=N)CCCC3,3.8,-3.6,-3.1,7.1,1.0
CCc1ccc(-c2cc(C(=O)N/N=C/c3ccccn3)[nH]n2)cc1,1.0,1.7,3.2,-0.3,-0.1
NC(=O)c1nsc(C(=O)N(c2ccccc2F)C(C(=O)NCc2ccc(F)cc2)c2ccc(O)cc2)c1N (stereo not given),7.1,-1.2,30.1*,9.5,1.1
CCCNC(=O)c1[nH]c(C)c(C(=O)OCC)c1C,-39.6*,-8.2,-10.3,2.1,-0.1
COc1ccc(OC)c(-n2c(-c3ccc(S(C)(=O)=O)cc3)cc(C=O)c2C)c1,5.4,-0.6,10.9,14.0,-0.3
O=C1Nc2ccccc2C1(c1ccccc1)c1ccccc1,6.6,-5.5,-1.8,33.0*,-0.2
Cc1occc1C(=O)/C(C#N)=C/c1ccc(O)c(Br)c1,-15.8,.,8.0,45.2*,18.4
COc1ccc(CCNC(=O)CC2SC(=NCc3ccccc3OC)NC2=O)cc1 (stereo not given),-8.9,0.1,-2.9,-2.6,0.1
COc1ccc(C(=O)N2CCCC(Nc3ccc(C)c(C)c3)C2)c(OC)n1 (stereo not given),-0.5,-1.2,-6.3,4.1,-0.9
COc1cc(NS(=O)(=O)c2ccc3c(c2)CCCN3C(C)=O)cc(OC)c1OC,-2.1,-0.5,3.3,0.6,0.8
CN1CCC(Oc2ccccc2Sc2ccccc2)CC1,-62.6*,-10.2,7.5,26.4,1.1
CCOC(=O)c1oc2ccc(S(=O)(=O)n3nc(-c4cc(OC)cc(OC)c4)cc3N)cc2c1C,7.2,0.0,2.7,4.8,1.5
SMILES,D1 antagonist,D1 PAM,TRHR enhancer,D1 agonist,TRHR agonist
O=c1c2ccccc2nc(CSc2nnnn2-c2ccccc2)n1-c1ccccc1Cl,-35.3*,-1.1,-0.9,2.9,-0.4
CNC(=O)C1CCC(Cn2c(=O)c3sccc3n(CC(=O)Nc3cc(F)ccc3F)c2=O)CC1 (stereo not given),12.2,-2.5,11.1,1.7,0.2
O=S(=O)(c1ccc2[nH]ccc2c1)N1CCCCCC1,-30.3*,-2.2,-8.0,1.4,0.0
Cc1nc2nc(CNC(=O)OC(C)(C)C)nn2c(C)c1CCC(=O)NCc1ccccc1Cl,2.3,0.8,-5.6,0.8,0.4
Cc1cc(C)cc(-n2c(C)cc(/C=N\NC(=O)COc3cccc4cccnc34)c2C)c1,11.0,3.0,-2.5,45.1*,-0.5
CSc1ccc(Cl)c(C(=O)N(C)CC(=O)Nc2ccc(N3CCOCC3)cc2)c1,10.3,-3.7,-1.5,3.1,-0.3
CCc1ccc(NC(=O)c2ccc3c(O)c(S(=O)(=O)c4ccc(Cl)cc4)c(=O)[nH]c3c2)cc1,-14.3,0.4,-2.7,3.2,0.2
Cc1nn(CC(=O)NC2CC2)c(=O)c2cc3cc(F)ccc3n12,-2.4,-5.5,34.2*,1.5,0.3
CCNC(=O)C1CCCN(c2nn3cc(-c4ccc(C)cc4)nc3s2)C1 (stereo not given),-0.6,-0.7,-7.3,-0.7,0.1

# Screening results (PubChem)
